Assay results: PubChem BioAssay (NCATS)
Inconclusive results are not listed. Entries that show only a call come without a potency. Unmarked numbers belong to inactive results. The source made the active and inactive calls. Calls come from the whole dose curve; as a rule, active = well fitted curve in the direction sought with a large enough effect; inconclusive = small, poorly fitted or top-dose-only effect, or another doubt; inactive = no such curve, though single readings can be large; an effect the other way counts as inactive or inconclusive.

Columns and labels:
[1] = target: Cellular tumor antigen p53 (Homo sapiens) (UniProt P04637); test: Primary qHTS for small molecule compounds that upregulate eGFP-tagged delta133p53alpha (in N-terminal) cells. (AID 2060322); conditions: NCI-H358 eGFP-delta133p53alpha fluorescence, 24 h; activation: active compounds read high; note: nearly all actives have a fitted effect of over 75% in size; note: potency is the fitted concentration of half-maximal effect;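 for activation: cells pre-induced with doxycycline then dosed without doxycycline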
Chain of Cellular tumor antigen p53 (Homo sapiens) (P04637 whole entry, looked up): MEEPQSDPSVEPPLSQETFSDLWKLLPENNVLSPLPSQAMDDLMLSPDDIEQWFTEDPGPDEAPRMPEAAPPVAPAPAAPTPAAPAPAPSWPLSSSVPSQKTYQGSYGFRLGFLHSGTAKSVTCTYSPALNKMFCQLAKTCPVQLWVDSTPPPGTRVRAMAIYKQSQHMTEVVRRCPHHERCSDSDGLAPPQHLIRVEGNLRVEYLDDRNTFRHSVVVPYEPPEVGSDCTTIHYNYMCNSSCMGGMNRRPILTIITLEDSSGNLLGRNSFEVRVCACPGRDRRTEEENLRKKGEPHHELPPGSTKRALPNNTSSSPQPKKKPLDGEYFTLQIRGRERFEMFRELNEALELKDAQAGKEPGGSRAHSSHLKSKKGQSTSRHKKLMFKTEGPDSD
In short: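 NCI-H358 cells pre-induced 24 h with 10 ng/ml doxycycline for eGFP-delta133p53alpha, plated dox-free and exposed 24 h at 37C to titrated compounds. Fixed, Hoechst-stained; gated GFP peak intensity by laser scanning cytometry, normalized to DMSO (0%) and 57.5 uM 5-azacytidine (100%).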

[2] = target: Aldehyde dehydrogenase, mitochondrial (Homo sapiens) (UniProt P05091); test: qHTS for Inhibitors of the Aldehyde Dehydrogenase Family (ALDH2) Primary screen (AID 2061308); conditions: ALDH2 enzyme inhibition qHTS, 1536-well; series mostly up to 56 µM; note: nearly all actives have a fitted effect of over 55% in size
[3] = target: Retinaldehyde dehydrogenase 3 (Homo sapiens) (UniProt P47895); test: qHTS for Inhibitors of the Aldehyde Dehydrogenase Family (ALDH1A3) Primary screen (AID 2061315); conditions: ALDH inhibition qHTS; series mostly up to 56 µM

Structure (SMILES) | activation [1] | Potency [2] | Potency [3] | activity change, negative = inhibition [2] | activity change, negative = inhibition [3] | Potency [1]
Cc1ccc(F)cc1S(=O)(=O)N[C@@H]1CCN(Cc2ccc(OC(C)C)cc2)C1 | -2.39% | inactive | inactive | – | – | –
C=C1C[C@]23C[C@H]1CC[C@H]2[C@@]1(C)CCC[C@@]2(C)C(=O)O[C@@H]([C@@H]3O)[C@@H]12 | 12.2% | inactive | inactive | – | – | –
CC1(C)CC2C3=CCC4C5(C)CCC(OC6OC(CO)C(O)C(OC7OC(CO)C(O)C(OC8OC(CO)C(O)C(OC9OC(COC%10OC(CO)C(O)C(O)C%10O)C(O)C(O)C9O)C8O)C7O)C6O)C(C)(C)C5CCC4(C)C3(C)CCC2(C(=O)O)CC1O (stereo unspecified) | -24.4% | – | – | 8.77% [at 11.2 µM] | 1.03% [at 11.2 µM] | –
CC1(O)CC(O)C2(O)C=COC(O[C@@H]3O[C@H](CO)[C@@H](O)[C@H](O)[C@H]3O)C12 (stereo partly specified) | 0.893% | inactive | inactive | – | – | –
CC(C)(C)c1nnc(NS(=O)(=O)c2ccccc2)s1 | 11.7% | inactive | inactive | – | – | –
C/C(=C/CO)CCC1C(C)CCC2C(C)(C)CCCC12C (stereo unspecified) | -9.92% | inactive | inactive | – | – | –
Clc1ccc(CN[C@H]2CCN(c3ncc(Br)cn3)C2)c(Cl)c1 | 3.57% | inactive | inactive | – | – | –
CN1C(=O)c2ccccc2-n2c(nc3ccccc3c2=O)/C1=C/c1ccccc1 | 2.29% | inactive | inactive | – | – | –
O=S(=O)(N[C@H]1CCCC[C@@H]1N1CCOCC1)c1ccc(Cl)cc1 | -16.3% | inactive | inactive | – | – | –
C=C(C=O)[C@]1(O)C[C@@]2(C)C(=CC1=O)C=C[C@H](OC(=O)/C=C/C=C/[C@H](C)CC)[C@@H]2C | – | inactive | inactive | – | – | 4.65 µM (active)
O=C1NC2CCc3nc4ccccc4c(=O)n3C2=Nc2ccccc21 (stereo unspecified) | -8.93% | inactive | inactive | – | – | –
CC(CCC1(O)OC2CC3C4CC=C5CC(O[C@@H]6O[C@H](CO)[C@@H](O[C@@H]7O[C@H](CO)[C@@H](O)[C@H](O)[C@H]7O)[C@H](O)[C@H]6O[C@@H]6O[C@@H](C)[C@H](O)[C@@H](O)[C@H]6O)CCC5(C)C4CCC3(C)C2C1C)CO[C@@H]1O[C@H](CO)[C@@H](O)[C@H](O)[C@H]1O (stereo partly specified) | 12.5% | inactive | inactive | – | – | –
COc1ccccc1-c1c[nH]c2ncc(-c3cncc(C(=O)N(C)C)c3)cc12 | – | inactive | inactive | – | – | 21.3 µM (active)
COc1ccc(/C=C/C(=O)O[C@@H]2[C@@H](O)[C@H](C)O[C@@H](OC3C4C=COC(O[C@@H]5O[C@H](CO)[C@@H](O)[C@H](O)[C@H]5O)C4C4(CO)OC34)[C@@H]2O)cc1OC (stereo partly specified) | -13% | inactive | inactive | – | – | –
O=C(O)C[C@H]1CCC(=O)[C@@H]1C/C=C\CCOC1OC(CO)C(O)C(O)C1O (stereo partly specified) | -3.82% | inactive | inactive | – | – | –
CC(=O)O[C@@H]1[C@@H](OC(C)=O)[C@H](C)O[C@@H](O[C@H]2[C@@H]3C=CO[C@@H](O[C@@H]4O[C@H](CO)[C@@H](O)[C@H](O)[C@H]4O)[C@@H]3[C@@]3(CO)O[C@@H]23)[C@@H]1OC(=O)/C=C/c1ccccc1 | -1.53% | inactive | inactive | – | – | –
CC(=O)OC1C(OC(=O)c2ccccc2)C2C(C)(C)CCC(OC(C)=O)C2(C)C23CCC(C)(C2)C(=O)CC13 (stereo unspecified) | -14.5% | inactive | inactive | – | – | –
CCC(C)/C=C(C)/C=C/C1=CC2=C(Cl)C(=O)C(C)(O)C(=O)C2(O)C(OC)O1 (stereo unspecified) | 28.2% | inactive | inactive | – | – | –
CC(C)CC(c1c(O)c(C=O)c(O)c(C=O)c1O)C1CCC(C)(O)C2CC(C(C)(C)O)CCC12C (stereo unspecified) | 22.3% | inactive | inactive | – | – | –
C/C(CO)=C1/CCC23COC(C2)C(O)(C(=O)O)CCC13 (stereo unspecified) | 0% | inactive | inactive | – | – | –
CC1(C)C2CC[C@]3(C)C(C(=O)C=C4[C@H]5C[C@@](C)(C(=O)O)CC[C@]5(C)CC[C@]43C)[C@@]2(C)CC[C@@H]1O (stereo partly specified) | 6.87% | inactive | inactive | – | – | –
CC1CC[C@]2(C(=O)O)CC[C@]3(C(=O)O)C(=CCC4[C@@]5(C)CC[C@H](O[C@@H]6O[C@H](CO)[C@@H](O)[C@H](O)[C@H]6O)C(C)(C)C5CC[C@]43C)C2C1C (stereo partly specified) | 0.893% | inactive | inactive | – | – | –
C/C=C(/C)C(=O)O[C@@H]1C[C@@H](OC(=O)/C(C)=C\C)[C@@]2(C)C3C(=O)C=C(C)C2C3C1(C)C | -3.57% | inactive | inactive | – | – | –
CC(C)(C)NC(=O)[C@@H](c1cccnc1)N(C(=O)c1ccco1)c1ccc(C(C)(C)C)cc1 | 5% | inactive | inactive | – | – | –
C[C@@H](c1nc(-c2ccc(C#N)cc2)cs1)[C@](O)(Cn1cncn1)c1cc(F)ccc1F | -2.33% | inactive | inactive | – | – | –
CC(=O)N1c2ccccc2C2(O)CC3C(=O)NC(CC(C)C)C(=O)N3C12 (stereo unspecified) | -32.8% | inactive | inactive | – | – | –

Structure (SMILES) | activation [1] | Potency [2] | Potency [3] | activity change, negative = inhibition [2] | activity change, negative = inhibition [3] | Potency [1]
CC1=CCC2C(C)(C)CCC[C@]2(C)[C@@]12CC[C@](C)(CC(=O)O)O2 (stereo partly specified) | 27.5% | inactive | inactive | – | – | –
CC1(CO)CCCC2(C)C1C(OC(=O)c1ccccc1)C=C1C(=O)OCC12O (stereo unspecified) | – | inactive | inactive | – | – | 20.9 µM (active)
COC(=O)[C@]1(C)CCC[C@@]2(C)[C@@H]3CC[C@@H]4C[C@@]3(CC[C@@H]21)C[C@H]4C(=O)O | -17.6% | inactive | inactive | – | – | –
CCCOc1ccc(S(=O)(=O)N2CCN(CCO)CC2)cc1-c1nc2c(CCC)cn(CC)c2c(=O)[nH]1 | -0.893% | inactive | inactive | – | – | –
CC1CCC2(OC1)OC1CC3C4CC=C5CC(O)CC(O[C@@H]6OC[C@@H](O)[C@H](O)[C@H]6O)C5(C)C4CCC3(C)C1(O)C2C (stereo partly specified) | 16.8% | inactive | inactive | – | – | –
Nc1ncnc2c1nc(Cl)n2C1OC2COP(=O)(O)OC2C1O (stereo unspecified) | -12.3% | inactive | inactive | – | – | –
CC[C@@H](O)C[C@@H]1C(C)=C[C@@H]2CCCC[C@@H]2[C@@]1(C)C(=O)O | -6.87% | inactive | inactive | – | – | –
O=C(Nc1ccccc1-c1cn2c(CN3CCNCC3)csc2n1)c1ccc2ccccc2n1 | 11% | inactive | inactive | – | – | –
COc1c(O)cc2c(c1O)C(=O)O[C@H](C)[C@H]2O | -14.5% | inactive | inactive | – | – | –
O=C(CCc1ccccc1)c1c(O)c([C@@H]2O[C@H](CO)[C@@H](O)[C@H](O)[C@H]2O)c(O)c([C@@H]2O[C@H](CO)[C@@H](O)[C@H](O)[C@H]2O)c1O | -1.53% | inactive | inactive | – | – | –
C=C[C@H]1[C@H](O[C@@H]2O[C@H](CO)[C@@H](O)[C@H](O)[C@H]2O)OC=C(C(=O)OC)[C@H]1C[C@@H]1c2cc(O)c(O)cc2CCN1C(C)=O | -6.11% | inactive | inactive | – | – | –
COc1cc(NC(=O)Nc2cccc(CNC(=O)O[C@H]3CCOC3)c2)ccc1-c1cnco1 | 7.14% | inactive | inactive | – | – | –
CC(C)c1cc2c(N3CCN(C4=NCC(C)(C)S4)CC3)ncnc2s1 | 3.67% | inactive | inactive | – | – | –
O=C(NCc1ccc(OC(F)(F)F)cc1)C1c2c(F)cccc2C(=O)N1CCc1ccccn1 (stereo unspecified) | 11.6% | inactive | inactive | – | – | –
OCC1OC(Oc2cc(O)c3c(c2)OC(c2ccc(O)cc2)C(O)C3)C(O)C1O (stereo unspecified) | -25.2% | inactive | inactive | – | – | –
C[C@H]1[C@H](C)CC[C@]2(C(=O)OC3OC(CO)C(O)C(O)C3O)CC[C@]3(C(=O)O)C(=CCC4[C@@]5(C)CC[C@H](O[C@@H]6O[C@@H](C)[C@H](OC7OC(CO)C(O)C(O)C7O)[C@@H](O)[C@H]6O)C(C)(C)C5CC[C@]43C)[C@H]12 (stereo partly specified) | -9.92% | inactive | inactive | – | – | –
CC1(C)CCC2(C(=O)O)C(O)CC3(C)C(=CCC4C5(C)CCC(OC6OC(CO)C(O)C(O)C6OC6OC(CO)C(O)C(O)C6OC6OCC(O)(CO)C6O)C(C)(C)C5CCC43C)C2C1 (stereo unspecified) | -18.3% | inactive | inactive | – | – | –
Cc1[nH]c2ccccc2c1CCNC(=O)c1ccccc1F | -0.477% | inactive | inactive | – | – | –
C=C[C@@]1(C)CCC2=C([C@H]1OC(C)=O)[C@H](OC(C)=O)CC1[C@](C)(C(=O)OC)CC[C@H](OC(C)=O)[C@]21C (stereo partly specified) | 15.2% | inactive | inactive | – | – | –
CC(C)(O)c1ccc2c(c1)C(O)C[C@H]1[C@](C)(C(=O)O)CCC[C@]21C (stereo partly specified) | 3.57% | inactive | inactive | – | – | –
CC(C)(O)C(O)C(=O)OCc1ccc(O[C@@H]2O[C@H](CO)[C@@H](O)[C@H](O)[C@H]2O)cc1 (stereo partly specified) | 8.4% | inactive | inactive | – | – | –
O=C(O)C(O[C@@H]1O[C@H](CO[C@@H]2O[C@H](CO)[C@@H](O)[C@H](O)[C@H]2O)[C@@H](O)[C@H](O)[C@H]1O)c1ccccc1 (stereo partly specified) | -16% | inactive | inactive | – | – | –
CC(C)C1=CC2=CCC3[C@](C)(CCC[C@@]3(C)C(=O)O)C2CC1=O (stereo partly specified) | 8.93% | inactive | inactive | – | – | –
COc1cc2c(cc1OC)CC(=O)N(CCCNC[C@H]1Cc3cc(OC)c(OC)cc31)CC2 | -11.7% | inactive | inactive | – | – | –
CC1=CC(=O)C2(OC3OC(C)C(O)C(OC(=O)/C=C/c4ccccc4)C3O)C=COC(OC3OC(CO)C(O)C(O)C3O)C12 (stereo unspecified) | -13.7% | inactive | inactive | – | – | –
CC(C)OC(=O)N1CCC(Oc2ncnc3c2cnn3-c2ccc(S(C)(=O)=O)cc2F)CC1 | 4.3% | inactive | inactive | – | – | –
